Rows were chosen to be rich in hits. Some 18% of all compounds tested hit in one or more screens of this group.
TDP1 cell CPT = growth inhibition of DT40 Tdp1-/-;hTDP1 cells with camptothecin (screen for TDP1 inhibitors) | chicken DT40 Tdp1-/-;hTDP1 cells + 20 nM CPT, ATP luminescence, 48 h | hit rate 12% among 420,000 | AID 686979 | Potency, µM (top dose mostly 46.2 µM), for inactives: at the top dose activity change, negative = growth inhibition, hits mostly inhibitors; note: potency is the fitted concentration of half-maximal effect; nearly all actives have a fitted effect of over 55% in size
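Cell growth measured by CellTiter-Glo luminescence after a minimum 48 h, 37 C compound exposure with 20 nM CPT in Tdp1-knockout DT40 cells stably expressing hTDP1, seeded 400/well; qHTS titration format.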
RORgamma inh = inhibitors of mouse ROR gamma transcriptional activity | hit rate 5.4% among 310,000 | Drosophila S2 Gal4-RORgamma UAS-luciferase reporter, 20 h | P51450 | AID 2551 | Potency, µM (doses to about 53.6 µM), for the others: at the top dose activity change, negative = inhibition, hits mostly inhibitors; note: potency is the fitted concentration of half-maximal effect; nearly all actives have a fitted effect of over 60% in size
Target sequence (P51450 whole entry, looked up, the tested form may be a part): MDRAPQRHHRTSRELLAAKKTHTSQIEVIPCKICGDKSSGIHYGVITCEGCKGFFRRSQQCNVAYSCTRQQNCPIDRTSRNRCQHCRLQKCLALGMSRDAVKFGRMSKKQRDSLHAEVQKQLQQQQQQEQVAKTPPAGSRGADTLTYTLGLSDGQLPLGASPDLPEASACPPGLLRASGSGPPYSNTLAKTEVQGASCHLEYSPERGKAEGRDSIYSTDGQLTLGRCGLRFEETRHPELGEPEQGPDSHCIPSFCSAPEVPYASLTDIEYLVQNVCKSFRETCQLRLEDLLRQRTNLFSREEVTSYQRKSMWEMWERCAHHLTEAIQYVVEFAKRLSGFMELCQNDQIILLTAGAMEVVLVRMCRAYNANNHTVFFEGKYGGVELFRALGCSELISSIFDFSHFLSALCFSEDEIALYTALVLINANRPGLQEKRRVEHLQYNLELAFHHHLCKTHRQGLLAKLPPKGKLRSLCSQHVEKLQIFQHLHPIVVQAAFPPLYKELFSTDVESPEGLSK
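Luminescence from a UAS-regulated Photinus luciferase reporter in stably transfected Drosophila Schneider cells is measured; decreased signal marks ROR gamma inhibition. Fusion expression is induced by 700 uM copper sulfate for 20 hr.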
IL1B secr inh = inhibitors of inflammasome signaling (IL-1 beta secretion); THP-1 LPS/ATP IL-1B secretion, AlphaLISA, 16 h; stronger effect = lower value; hit rate 4.7% among 360,000; AID 743279; activity change, % at 57.5 µM; in the data active = activity change below about -50%; inconclusive = mostly about -30% to -49%
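Secreted IL-1B measured by AlphaLISA bead assay after 16 h compound exposure of THP-1 cells; compounds (final up to 57.5 uM) added 1 h before LPS (250 ng/mL) and ATP (1.25 mM) stimulation; lower signal means less secretion.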
DT40 TDP1 no CPT = qHTS for Inhibitors of human tyrosyl-DNA phosphodiesterase 1 (TDP1): qHTS in cells in absence of CPT; hit rate 15% among 420,000; DT40 Tdp1-/- hTDP1 cells, no CPT, ATP luminescence, 48 h; AID 686978, 2013; Potency, µM (top dose mostly 46.2 µM), inactives show top-dose activity change, negative = growth inhibition, actives largely listed as inhibitors; note: potency is the fitted concentration of half-maximal effect; nearly all actives have a fitted effect of over 55% in size
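Compound effects on proliferation are scored in DT40 Tdp1-/-;hTDP1 cells in the absence of CPT. ATP levels (CellTiter-Glo luminescence) are recorded after a ≥48 hr, 37 °C incubation.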
VP16 counter = inhibits Gal4-VP16 luciferase reporter, ROR gamma counter-screen. hit rate 3.5% among 310,000. AID 2546. Drosophila S2 Gal4-VP16 UAS-luciferase, luminescence, 20 h. Potency, µM (titrated, usually from 53.6 µM), for the others: top-dose activity, negative = inhibition, usual class: inhibitors;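 note: Gal4-VP16 expression switched on by copper sulfate through the metallothionein promoter; potency is the fitted concentration of half-maximal effect; nearly all actives have a fitted effect of over 50% in size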
LDHA block = blocks human lactate dehydrogenase A. P00338. purified LDHA, NADH/diaphorase-resazurin fluorescence; stronger effect = lower value. activity change, % (values are at about 110 or 230 µM). hit rate 0.15% among 480,000. AID 1347041; in the data active = activity change below about -30%; inconclusive = mostly about -25% to -30%;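 note: plate controls were DMSO wells for no effect and wells without enzyme for full effect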
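Human LDH5 (2 nM) was incubated with 0.06 mM NADH and 0.2 mM pyruvate for 5 min at room temperature in Tris pH 7.4. Remaining NADH was coupled through diaphorase/resazurin, and resorufin fluorescence was read at 0 and 20 min.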
The depositor's hits bear a star; ? = inconclusive; · = no result shown; [ ] = another dose, or the depositor's remark. Unless noted, calls come from the whole dose curve; as a rule, active = well fitted curve in the direction sought with a large enough effect; inconclusive = small, poorly fitted or top-dose-only effect, or another doubt; inactive = no such curve, though single readings can be large; an effect the other way counts as inactive or inconclusive. Unless noted, % is set by controls: 0 for no effect and ±100 for the full control effect.

SMILES	TDP1 cell CPT	RORgamma inh	IL1B secr inh	DT40 TDP1 no CPT	VP16 counter	LDHA block
Cc1cccc(-c2c3c(=O)n(C)c(=O)n(C)c3c3c(C)nc4ccccc4n23)c1	?	·	·	6.51µM*	·	-7.4
Cc1occc1C(=O)Nc1sccc1C(N)=O	6.2%	14.3%	?	2.7%	-15.1%	-8.0
c1ccc(-c2sc(-c3ccccc3)c(-c3ccccc3)c2-c2ccccc2)cc1	·	·	·	·	·	5.9
CSC(=Nc1ccccc1)N=C(SCc1ccccc1)N(C)C	1.16µM*	·	-104.0*	1.3µM*	·	-8.4
COc1ccc(CNC(=O)COc2ccc3c(=O)c(Oc4ccc(F)cc4)coc3c2)cc1	·	·	·	·	·	-1.5
COCCn1c(SC(C)C(=O)c2cc(C)ccc2C)nnc1-c1ccc(Cl)cc1 (configuration not stated)	·	·	·	·	·	-0.7
OC1CCN(C(=S)Nc2ccc(Oc3ccccc3)cc2)CC1	-13.4%	-5.4%	26.5	?	-3.0%[10 µM]	-3.9
Cc1ccc(-c2cc(-c3ccccc3C)[nH]n2)c(O)c1	?	0.794µM*	-11.1	?	1.41µM*	-1.4
CC(C)(C)OC(=O)CNC(=O)c1[nH]cnc1C(=O)Nc1ccc(Cl)cc1	?	4.47µM*	-16.6	?	12.6µM*	1.0
CCN(CC)S(=O)(=O)c1cccc(NC(=O)/C=C/c2cccc([N+](=O)[O-])c2)c1	?	?	17.0	29.1µM*	-7.9%	1.2
C=CCn1c(=S)[nH]c2sc3c(c2c1=O)CCC3	?	0.1µM*	34.5	?	?	1.4
CN1CCc2c(OCc3ccc(F)cc3)cccc2C1=O	-20.9%	0.6%	-21.3	?	-4.3%	0.9
CCC1=Nc2cc(C(=O)NCc3ccc(C)cc3)ccc2Sc2ccc(C)cc21	7.31µM*	·	·	8.2µM*	·	-1.5
O=C1c2ccccc2NC(c2ccc(Cl)cc2Cl)N1O (configuration not stated)	?	3.55µM*	56.6	16.4µM*	10µM*	0.6
Cc1ccccc1OCC(=O)Nc1ccc(S(=O)(=O)N(Cc2ccccc2)c2ccccc2)cc1	?	·	·	5.8µM*	·	-13.8
CC1(C)CC(NC(=S)NC2CC3CCC2C3)CC(C)(C)N1 (configuration not stated)	·	·	·	·	·	-9.3
CCCCN1CCc2nc(Nc3ccc(OC)cc3OC)ncc2C1	?	·	·	?	·	8.7
Cc1nc(-c2cccc(S(=O)(=O)N3CCC(C)CC3)c2)cs1	?	1.9%	10.7	?	4.7%	-1.7
CCOC(=O)N1CCC(=NNc2ncc(C(F)(F)F)cc2Cl)CC1	0.0%	7.08µM*	-13.4	-10.6%	?	-5.4
CCC1CCCCN1S(=O)(=O)c1ccc(C(=O)N(CCCN(C)C)c2nc3cc4c(cc3s2)OCO4)cc1 (configuration not stated)	16.4µM*	?	-80.3*	?	?	-0.2
CCCN(CC1CC1)C(=S)Nc1ccc(Oc2ccccc2)cc1	?	12.6µM*	28.6	16.4µM*	8.91µM*	4.2
Cc1nc(NC(=O)c2ccccc2)sc1-c1cc(C(=O)N2CCOCC2)nn1CCO	12.2%	·	-29.1	13.9%	·	-9.9
CCc1nc2ccc(C(=O)N(CC)CCN(C)C)cn2c1N(C)CCCc1ccccc1	?	·	?	?	·	-0.8
Cc1ccc(-c2cc(C(=O)N3N=C(C(F)F)CC3(O)C(F)F)c3ccccc3n2)cc1C (configuration not stated)	18.4µM*	?	-71.3*	?	?	6.0
Cc1cccc(N2CCN(S(=O)(=O)c3c(C)[nH]c(C)c3C(=O)N3CCCCC3)CC2)c1C	20.6µM*	23.9%	-51.2*	?	3.0%	0.2
SMILES	TDP1 cell CPT	RORgamma inh	IL1B secr inh	DT40 TDP1 no CPT	VP16 counter	LDHA block
O=S(=O)(c1ccc2c(c1)OCCO2)c1nc(-c2ccccc2F)oc1N1CCOCC1	·	·	·	·	·	2.3
CCCNc1c(NC(=O)Nc2cc(C)cc(C)c2)c(=O)oc2ccccc12	·	·	·	·	·	-2.4
CNC(=S)N/N=C/c1c(Cl)cccc1Cl	?	3.16µM*	-1.0	?	6.31µM*	-1.2
CCN1CCN(c2ccc(NC(=O)CCc3c(C)nc4c(-c5ccccc5)c(C)nn4c3C)cc2)CC1	?	-32.0%	-62.0*	16.4µM*	3.3%	-1.5
O=C(CCCCCn1c(=O)[nH]c2ccccc2c1=O)NCCc1ccccc1	0.291µM*	·	·	0.461µM*	·	-0.3
Clc1ccc(-c2c[n+](Cc3cccc(Cl)c3)c3n2CCC3)cc1	10.3µM*	?	-74.2*	8.2µM*	-8.9%	-8.3
Cc1cc2nc(C3CCCCC3)c(Cc3cccc(Cl)c3)n2c(C)c1Br	-18.0%	·	38.4	-25.2%	·	-5.6
Cc1cccc(-n2ncc(C(=O)N3CCN(Cc4ccccc4)CC3)c2C2CCN(C(=O)OC(C)(C)C)CC2)c1	16.4µM*	·	·	16.4µM*	·	5.0
Cc1ccc(NC(=O)C(=O)NCCN2CCN(C(=O)c3ccc(C(C)(C)C)cc3)CC2)cc1	·	·	·	·	·	-1.1
COc1cc(CN2CCCCC2C)ccc1OC(F)F (configuration not stated)	·	·	·	·	·	7.9
CNC(=S)N/N=C/c1cn(Cc2ccc(F)cc2)c2ccccc12	16.4µM*	0.891µM*	-19.9	10.3µM*	1.12µM*	0.8
COc1ccc(C(=O)NCC(O)c2ccc(C)cc2)cc1 (configuration not stated)	·	·	·	·	·	0.3
NCCCn1c(C(=O)c2ccc(Cl)cc2)c2ccc(C(F)(F)F)cc2[n+]1[O-]	?	·	-21.7	?	·	0.6
C[C@@H]1CN([C@@H](C)CO)C(=O)c2cc(N(C)C)ccc2O[C@@H](C)CCCCO[C@@H]1CN(C)S(=O)(=O)c1cccs1	18.4µM*	·	25.7	16.4µM*	·	-2.7
COc1ccc(N2CCN(C(=O)c3ccc(Br)cc3)CC2)c([N+](=O)[O-])c1	?	?	-18.4	18.4µM*	?	-4.4
Cc1cc(/C=N/NC(=O)c2ccncc2)c(C)n1-c1cccc(C(F)(F)F)c1	-1.6%	?	-7.3	?	?	-5.4
CC(Nc1cc(N2CCN(S(C)(=O)=O)CC2)ccc1[N+](=O)[O-])c1ccccc1 (configuration not stated)	?	20.5%	-52.0*	16.4µM*	0.6%	-2.0
Cc1oc(-c2ccccc2)nc1CC(=O)Nc1ccc(Br)cc1F	·	·	·	·	·	6.0
CCOc1ccccc1C(=O)N(C)CC(=O)Nc1ccc(OC)cc1	5.3%	-2.3%	7.4	-14.1%	4.2%	-6.5
CC(=O)NCCCCCC(=O)NCC(C)(c1ccccc1)c1ccccc1	·	·	·	·	·	0.6
Oc1ccc(N=Cc2cc(Br)c(N3CCOCC3)o2)cc1	?	-19.6%	0.2	20.6µM*	?	23.3
N#Cc1cccc(NC(=O)C2CCN(S(=O)(=O)c3ccc4c(c3)CCCN4C(=O)C3CCC3)CC2)c1	?	·	·	?	·	-3.9
CC(=O)c1cccc(NC(=O)CCNC(=O)c2ccccc2Cl)c1	-25.5%	17.2%	2.3	?	-1.3%	-1.0
COc1cc2c(cc1OC)C(COc1ccc(F)cc1)N(C(=O)c1ccc(S(=O)(=O)N3CCCC3)cc1)CC2 (configuration not stated)	?	·	·	?	·	-1.5

Screening data: PubChem, National Center for Advancing Translational Sciences (NCATS)
